Measured values from PubChem BioAssay (EPA / NIEHS).
Calls of active or inactive are those of the source. The calls were made as follows: active = hit-call score of the fitted dose curve at least 0.9, where 1 is the maximum; inactive = score below 0.9.

What was measured:
[1] = molecular target: Retinoic acid receptor alpha (Homo sapiens) (UniProt P10276); test: ATG_DR5_RAR_CIS: Attagene CIS-FACTORIAL HepG2 Assay for human Retinoic Acid Receptor Alpha (RARE), DR5 submotif (AID 2282934); conditions: HepG2 Attagene cis-factorial RARE DR5 reporter, mRNA; actives raise or lower the signal
Summary of the method: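 Transfected HepG2 reporter cells are exposed to chemicals for 24 h. Then RNA is extracted and the DR5 element reporter transcript is measured by RT-PCR and capillary electrophoresis, with bidirectional curve fitting relative to DMSO.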

[2] = read-out: Vascular endothelial growth factor receptor 2 (Homo sapiens) (UniProt P35968); test: BSK_4H_VEGFRII: BioMAP Diversity Plus: 4H Assay for Vascular endothelial growth factor receptor 2 (VEGFR2) Biomarker Activity (AID 2283031); conditions: primary human endothelial cells (HUVEC); actives raise or lower the signal;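 as to AC50: cell-surface VEGFR2 protein level quantified by ELISA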
Summary of the method: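 In this multiplexed HUVEC system, biomarker ELISA was performed after 24 h chemical exposure. Parallel SRB staining (TCA fixation, 560 nm) tracked cytotoxicity; DMSO served as baseline.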

[3] = read-out: Human Leukocyte Antigen - DR isotype (HLADR), HLA-DRA (gene 3122); test: BSK_BE3C_HLADR: BioMAP Diversity Plus: BE3C Assay for Human Leukocyte Antigen - DR isotype (HLADR) Biomarker Activity (AID 2283032); conditions: primary human bronchial epithelial cells; actives raise or lower the signal
Summary of the method: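 BioMAP BE3C format: human bronchial epithelium, 24 h compound treatment, ELISA detection of HLA-DR, with bidirectional analysis relative to DMSO.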

[4] = read-out: TIMP metallopeptidase inhibitor 2 (TIMP2), TIMP2 (gene 7077); test: BSK_KF3CT_TIMP2: BioMAP Diversity Plus: KF3CT Assay for TIMP metallopeptidase inhibitor 2 (TIMP2) Biomarker Activity (AID 2283071); conditions: primary human keratinocytes with fibroblasts; actives raise or lower the signal
Summary of the method: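 Measurements come from ELISA detection of TIMP-2 at 24 hours in a dosed human keratinocyte and foreskin fibroblast co-culture. DMSO serves as negative control and baseline.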

[5] = read-out: C-C motif chemokine 2 (Homo sapiens) (UniProt P13500); test: BSK_KF3CT_MCP1: BioMAP Diversity Plus: KF3CT Assay for Monocyte Chemoattractant Protein 1 (MCP1/CCL2) Biomarker Activity (AID 2283073); conditions: primary human keratinocytes with fibroblasts; actives raise or lower the signal
Summary of the method: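 Biomarker MCP-1 is measured by ELISA in primary human keratinocytes co-cultured with foreskin fibroblasts, 24 h after chemical treatment; DMSO serves as the negative control and activity baseline.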

[6] = read-out: urokinase plasminogen activator (uPA), PLAU (gene 5328); test: BSK_KF3CT_uPA: BioMAP Diversity Plus: KF3CT Assay for urokinase plasminogen activator (uPA) Biomarker Activity (AID 2283075); conditions: primary human keratinocytes with fibroblasts; actives raise or lower the signal
Summary of the method: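 Values derive from bidirectional fitting against DMSO controls. Keratinocyte/foreskin fibroblast co-cultures received chemical; 24 h later uPA was detected by ELISA, with SRB total-protein staining in parallel wells for overt cytotoxicity.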

CD40, CD40 (gene 958) = test: BSK_LPS_CD40: BioMAP Diversity Plus: LPS Assay for CD40 Biomarker Activity (AID 2283076); conditions: primary human HUVEC with PBMC; actives raise or lower the signal
Summary of the method: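 Using a multiplexed primary human co-culture (umbilical vein endothelium plus PBMC), CD40 was read by ELISA 24 h after dosing, with cytotoxicity tracked by sulforhodamine B staining of parallel cultures and activity fitted bidirectionally versus DMSO.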

[7] = read-out: E-selectin (Homo sapiens) (UniProt P16581); test: BSK_LPS_Eselectin: BioMAP Diversity Plus: LPS Assay for Eselectin Biomarker Activity (AID 2283077); conditions: primary human HUVEC with PBMC; actives raise or lower the signal
Summary of the method: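 Dose chemical onto LPS-driven HUVEC/PBMC co-culture; after 24 h, run ELISA for E-selectin; fit up- and down-going responses relative to DMSO control.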

[8] = read-out: Interleukin-8 (IL8), CXCL8 (gene 3576); test: BSK_LPS_IL8: BioMAP Diversity Plus: LPS Assay for Interleukin-8 (IL8) Biomarker Activity (AID 2283078); conditions: primary human HUVEC with PBMC; actives raise or lower the signal
Summary of the method: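 In this LPS system, chemical-treated human umbilical vein endothelium/PBMC co-cultures were harvested at 24 h for IL-8 ELISA.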

[9] = BSK_LPS_SRB: Viability Assessment in the BioMAP Diversity Plus: LPS Assay (AID 2283079); conditions: primary human HUVEC with PBMC;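 also: total protein by sulforhodamine B absorbance as a cytotoxicity measure; measured one day after compound addition; fitted in both directions against DMSO so loss or gain of signal counts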
Summary of the method: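 Cytotoxicity endpoint in human endothelial–PBMC co-culture: 24 h exposure, then SRB (0.1%) staining, 560 nm read.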

[10] = read-out: Monocyte Chemoattractant Protein-1 (MCP1), CCL2 (gene 6347); test: BSK_LPS_MCP1: BioMAP Diversity Plus: LPS Assay for Monocyte Chemoattractant Protein-1 (MCP1) Biomarker Activity (AID 2283081); conditions: primary human HUVEC with PBMC; actives raise or lower the signal;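 as to AC50: co-culture stimulated with LPS; secreted MCP-1 protein quantified by ELISA in culture supernatant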
Summary of the method: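 Values derive from bidirectional fitting against DMSO of ELISA-measured MCP-1 in a human primary endothelial and mononuclear cell co-culture, 24 h after chemical addition under LPS activation.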

[11] = read-out: Macrophage colony-stimulating factor (MCSF), CSF1 (gene 1435); test: BSK_LPS_MCSF: BioMAP Diversity Plus: LPS Assay for Macrophage colony-stimulating factor (MCSF) Biomarker Activity (AID 2283083); conditions: primary human HUVEC with PBMC; actives raise or lower the signal
Summary of the method: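 Bidirectional fit versus DMSO of ELISA-measured M-CSF in co-cultured human umbilical vein endothelial cells and PBMC, sampled 24 h after dosing.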

[12] = read-out: Tissue Factor, F3 (gene 2152); test: BSK_LPS_TissueFactor: BioMAP Diversity Plus: LPS Assay for Tissue Factor Biomarker Activity (AID 2283084); conditions: primary human HUVEC with PBMC; actives raise or lower the signal
Summary of the method: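 Read-out: CD142 ELISA, 24 h. System: LPS-driven human endothelial/PBMC co-culture. Analysis: up- or down-signal fitted against DMSO.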

[13] = read-out: Vascular cell adhesion molecule 1 (VCAM1), VCAM1 (gene 7412); test: BSK_LPS_VCAM1: BioMAP Diversity Plus: LPS Assay for Vascular cell adhesion molecule 1 (VCAM1) Biomarker Activity (AID 2283086); conditions: primary human HUVEC with PBMC; actives raise or lower the signal
Summary of the method: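 Measured by ELISA: VCAM-1 in LPS-activated HUVEC/PBMC co-cultures 24 h after treatment. Values reflect bidirectional fitting with DMSO as baseline.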

CD38, CD38 (gene 952) = test: BSK_SAg_CD38: BioMAP Diversity Plus: SAg Assay for CD38 Biomarker Activity (AID 2283087); conditions: primary human HUVEC with PBMC; actives raise or lower the signal
Summary of the method: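 Measures CD38 on a human endothelial/PBMC co-culture driven by SEB and TSST-1, 24 h after compound exposure, using ELISA with fluorescence detection; DMSO defines baseline for bidirectional curve fitting.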

CD69, CD69 (gene 969) = test: BSK_SAg_CD69: BioMAP Diversity Plus: SAg Assay for CD69 Biomarker Activity (AID 2283089); conditions: primary human HUVEC with PBMC; actives raise or lower the signal;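 as to AC50: cell surface CD69 protein quantified by ELISA with fluorescence detection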
Summary of the method: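 Values derive from bidirectional fitting relative to DMSO vehicle. Cells: umbilical vein endothelium plus peripheral blood mononuclear cells, treated 24 h before fluorescent ELISA for CD69.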

[14] = read-out: Monocyte Chemoattractant Protein-1 (MCP1), CCL2 (gene 6347); test: BSK_SAg_MCP1: BioMAP Diversity Plus: SAg Assay for Monocyte Chemoattractant Protein-1 (MCP1) Biomarker Activity (AID 2283090); conditions: primary human HUVEC with PBMC; actives raise or lower the signal
Summary of the method: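 Values derive from bidirectional fitting of ELISA-measured MCP1 against DMSO controls. Readings were taken 24 h after dosing human vascular endothelial cells co-cultured with peripheral blood mononuclear cells under superantigen stimulation.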

[15] = read-out: E-selectin (Homo sapiens) (UniProt P16581); test: BSK_SAg_Eselectin: BioMAP Diversity Plus: SAg Assay for Eselectin Biomarker Activity (AID 2283091); conditions: primary human HUVEC with PBMC; actives raise or lower the signal
Summary of the method: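 Endpoint values derive from bidirectional fitting relative to DMSO, using ELISA-measured E-selectin in a human vascular co-culture (umbilical vein endothelium plus PBMC) sampled 24 h after dosing.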

[16] = read-out: Interleukin-8 (IL8), CXCL8 (gene 3576); test: BSK_SAg_IL8: BioMAP Diversity Plus: SAg Assay for Interleukin-8 (IL8) Biomarker Activity (AID 2283094); conditions: primary human HUVEC with PBMC; actives raise or lower the signal
Summary of the method: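 Primary human endothelial cells with PBMC, exposed 24 h; IL-8 determined by ELISA, analysed bidirectionally relative to DMSO.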

Measured: AC50

Chain of E-selectin (Homo sapiens) (P16581 whole entry, looked up): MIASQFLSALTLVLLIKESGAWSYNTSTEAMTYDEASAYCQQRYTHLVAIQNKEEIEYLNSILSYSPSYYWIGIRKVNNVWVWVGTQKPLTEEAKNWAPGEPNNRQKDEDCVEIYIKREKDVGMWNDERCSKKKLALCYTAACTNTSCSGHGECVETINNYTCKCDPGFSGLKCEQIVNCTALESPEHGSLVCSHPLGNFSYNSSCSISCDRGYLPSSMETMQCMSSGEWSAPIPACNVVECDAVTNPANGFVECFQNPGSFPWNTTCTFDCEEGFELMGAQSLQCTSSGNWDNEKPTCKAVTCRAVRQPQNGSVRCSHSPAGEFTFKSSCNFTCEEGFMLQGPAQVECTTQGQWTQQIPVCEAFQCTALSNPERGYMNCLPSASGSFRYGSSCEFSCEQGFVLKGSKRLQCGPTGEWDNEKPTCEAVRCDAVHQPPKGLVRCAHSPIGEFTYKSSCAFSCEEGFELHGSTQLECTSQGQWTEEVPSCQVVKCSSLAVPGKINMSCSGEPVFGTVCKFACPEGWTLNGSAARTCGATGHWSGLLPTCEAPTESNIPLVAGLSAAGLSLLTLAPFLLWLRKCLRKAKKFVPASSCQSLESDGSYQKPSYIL
Chain of Retinoic acid receptor alpha (Homo sapiens) (P10276 whole entry, looked up): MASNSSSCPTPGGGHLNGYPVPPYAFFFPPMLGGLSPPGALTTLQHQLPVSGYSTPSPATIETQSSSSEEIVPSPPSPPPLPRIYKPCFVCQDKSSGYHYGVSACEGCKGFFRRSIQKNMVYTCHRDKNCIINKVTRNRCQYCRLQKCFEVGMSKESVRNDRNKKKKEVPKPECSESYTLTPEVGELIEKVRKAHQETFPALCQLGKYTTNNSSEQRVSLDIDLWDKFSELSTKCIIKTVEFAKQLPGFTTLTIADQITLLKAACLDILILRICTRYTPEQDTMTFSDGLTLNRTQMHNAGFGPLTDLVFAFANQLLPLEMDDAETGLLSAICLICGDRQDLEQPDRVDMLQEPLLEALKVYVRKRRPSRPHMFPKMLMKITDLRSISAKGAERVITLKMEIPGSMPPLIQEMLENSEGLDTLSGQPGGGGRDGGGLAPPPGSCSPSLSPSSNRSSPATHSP

[N-]=[N+]=CC(=O)OC[C@H](N)C(=O)O
inactive: [1]

CCOP(=O)(OCC)OCC
inactive: [1]

O=C(CCl)c1ccccc1
active: [3] 30.4 µM | [4] 36.4 µM | [5] 32 µM | [6] 30 µM | CD40, CD40 (gene 958) 4.58 µM | [7] 6.13 µM | [8] 7.85 µM | [9] 15.2 µM | [10] 6.34 µM | [11] 4.37 µM | [12] 5.81 µM | [13] 3.68 µM | CD38, CD38 (gene 952) 4.55 µM | CD69, CD69 (gene 969) 6.19 µM | [14] 6.73 µM | [15] 3.31 µM | [16] 5.88 µM
inactive: [1] | [2]

CC(O)CN(CC(C)O)CC(C)O (configuration not stated)
inactive: [1]

[CH3][Sn]([Cl])([Cl])[Cl]
inactive: [1]

S=c1[nH]c2ccccc2[nH]1
inactive: [1]

CC(C)(c1cc(Cl)c(O)c(Cl)c1)c1cc(Cl)c(O)c(Cl)c1
active: [2] 6.9 µM | [3] 9.27 µM | [4] 5.51 µM | [5] 10 µM | [6] 9.27 µM | CD40, CD40 (gene 958) 17.3 µM | [8] 32.5 µM | [9] 31.7 µM | [10] 31.3 µM | [11] 17.2 µM | [12] 31.3 µM | [13] 29.8 µM | CD38, CD38 (gene 952) 26.6 µM | CD69, CD69 (gene 969) 26.3 µM | [14] 31.9 µM | [15] 23.5 µM | [16] 31 µM

O=P1(NCCCl)OCCCN1CCCl (configuration not stated)
not listed: [1]
inactive: all other assays above

O=[N+]([O-])C=Cc1ccccc1
inactive: [2]
active: [3] 1.56 µM | [4] 8.02 µM | [5] 20 µM | [6] 10.2 µM | CD40, CD40 (gene 958) 5.97 µM | [7] 15.3 µM | [8] 20 µM | [9] 11 µM | [10] 10.3 µM | [11] 10.8 µM | [12] 10.7 µM | [13] 8.21 µM | CD38, CD38 (gene 952) 24.9 µM | CD69, CD69 (gene 969) 20 µM | [14] 20 µM | [15] 20 µM | [16] 11.3 µM
